Screens deposited in PubChem by Sanford-Burnham Center for Chemical Genomics.
Only some compounds are listed: those with a hit (about 1.5% of all), similar ones and a draw of the others.
NadD inh – inhibitors of Staphylococcus aureus NadD; 360,000 compounds, 0.78% hits; inhibition, % at 20 µM; purified NadD enzyme, colorimetric absorbance read-out; in the data active means inhibition above about 26%
Neddyl block – cullin neddylation inhibition | P61081+Q13564 | TR-FRET cullin neddylation, biochemical | inhibition, % at 25 µM | 360,000 compounds, 0.58% hits; in the data active means inhibition above about 36%
Target sequence (P61081 whole entry, looked up): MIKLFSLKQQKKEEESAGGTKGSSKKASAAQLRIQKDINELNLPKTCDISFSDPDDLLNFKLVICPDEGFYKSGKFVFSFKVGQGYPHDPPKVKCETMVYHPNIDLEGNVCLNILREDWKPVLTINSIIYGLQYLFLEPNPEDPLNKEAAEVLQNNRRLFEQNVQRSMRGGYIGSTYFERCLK
Target sequence (Q13564 whole entry, looked up): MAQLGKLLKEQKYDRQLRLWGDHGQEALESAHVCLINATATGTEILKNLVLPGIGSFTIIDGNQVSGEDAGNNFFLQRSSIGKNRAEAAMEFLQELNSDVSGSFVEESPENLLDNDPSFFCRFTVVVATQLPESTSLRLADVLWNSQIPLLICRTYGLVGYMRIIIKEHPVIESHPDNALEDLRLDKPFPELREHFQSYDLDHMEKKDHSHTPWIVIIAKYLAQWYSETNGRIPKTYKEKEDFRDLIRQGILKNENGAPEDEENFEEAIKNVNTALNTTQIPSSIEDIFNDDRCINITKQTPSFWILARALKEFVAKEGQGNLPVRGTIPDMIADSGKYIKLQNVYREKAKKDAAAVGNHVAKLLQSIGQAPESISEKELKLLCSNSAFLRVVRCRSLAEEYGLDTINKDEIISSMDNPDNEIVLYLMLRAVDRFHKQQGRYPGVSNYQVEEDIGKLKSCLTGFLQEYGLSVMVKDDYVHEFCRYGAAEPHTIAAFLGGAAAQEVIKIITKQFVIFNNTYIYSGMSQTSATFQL
NPR1 activator – GC-A (human) enzyme activation; P16066; HEK293 GC-A cells, cGMP TR-FRET, EC30 ANP; 0% at EC30 ANP, 100% saturating ANP; activation, % at 10 µM; 370,000 compounds, 0.14% hits; in the data active means activation above about 40%
NPR2 activator – GC-B (human) receptor activation; P20594; HEK293-GC-B cells, CNP EC30, cGMP TR-FRET; 0% at EC30 CNP, 100% saturating CNP; activation, % at 10 µM; 370,000 compounds, 0.11% hits; AID 1920062;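 active means activation at 10 µM reaching about 35% in either raw or pattern-adjusted values, limit read from the data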
Starred values were filed as active, the others as inactive; i = inactive; nt = no result shown; ! = a repeat was not active.

SMILES | NadD inh | Neddyl block | NPR1 activator | NPR2 activator
O=C(NN1C(=O)c2ccccc2NC1c1ccco1)c1ccccc1 (configuration not stated) | 1 | 30 | 1 | 5
O=C(CNS(=O)(=O)c1ccc(Br)s1)N1CCN(c2ccccn2)CC1 | nt | nt | -11 | -13
COc1ccc(-n2c(SCC(=O)Nc3cc(C)on3)nc3ccc(O)cc3c2=O)cc1OC | 6 | 5 | 58* | -2
CCOC(=O)c1sc(NC(=O)c2cc(-c3ccccc3)nc3ccccc23)c(C#N)c1C | 39* | 28 | 5 | 2
c1ccc2c(c1)ccc1nnc(-c3ccc4c(c3)OCO4)n12 | 3 | 46* | 6 | 12
COC(=O)c1ccc(CSc2ncnc3c2sc2nc(N4CCOCC4)c4c(c23)CCCC4)o1 | 13 | i | 50* | 62*
O=C(Cn1c2ccccc2c(=O)c2ccccc21)N/N=C/c1ccc(N2CCCC2)c([N+](=O)[O-])c1 | 27 | 10 | 2 | 3
CN(C)C=Nc1nc2c(Br)ccc(Br)c2cc1C(=O)NCC(C)(C)C | nt | nt | 48* | -8
COc1cc(C(=O)Nc2sc3c(c2C(=O)O)CCC3)cc(OC)c1OC | 0 | 41* | -1 | 1
Cc1ccc(N2C(=O)C3C(C2=O)C(C(=O)c2ccc(Cl)cc2)N2CCCC32)cc1 (configuration not stated) | 3 | -2 | 2 | 0
Cc1ccc(-n2c(SCC(=O)Nc3ccc(S(=O)(=O)Nc4nccs4)cc3)nnc2-c2cccs2)cc1 | nt | nt | -4 | 4
COc1ccc(NC(=O)c2cccc3c2C(=O)c2ccc(-c4ccc(F)cc4OCc4ccccc4)cc2S3(=O)=O)cc1 | 30* | -10 | 5 | 7
CC(Sc1ccc2ccccc2n1)C(=O)O (configuration not stated) | 0 | i | 48*! | 29
O=C1C(Cc2ccccc2)Nc2ncnc(N3CCCCC3)c2N1Cc1ccc(Cl)cc1 (configuration not stated) | 36* | 17 | nt | nt
O=S1(=O)c2ccc(Br)cc2OC[C@@H](c2ccccc2)N1Cc1cn(CCC2OCCCO2)nn1 | nt | nt | 0 | 0
COc1ccccc1-n1c(SCC(=O)Nc2cc(C)on2)nc2c([nH]c3ccccc32)c1=O | 5 | -22 | 71* | 0
NC(=O)c1sc2nc3c(c(-c4ccco4)c2c1N)CCCC3 | 0 | -5 | 0 | -2
Cc1ccc(C(=O)Nc2sc3c(c2C(=O)O)CCCC3)o1 | -4 | 51* | -2 | -7
NC(=O)c1cc(NC(=O)COC(=O)CCCN2C(=O)c3cccc4cccc(c34)C2=O)cc(C(N)=O)c1 | 1 | -35 | 1 | 0
CC(C)c1ccc(NC(=O)O[C@H]2CC[C@@]34CCCN3C(=O)CCC[C@H]4[C@H]2C)cc1 | nt | nt | -2 | -4
CC(C)c1ccc(Nc2nnc(SC3CCOC3=O)s2)cc1 (configuration not stated) | -3 | 9 | 65* | 14
COC(=O)c1ccc(NC(=S)NC(=O)c2cc(-c3ccccc3)nc3ccccc23)cc1 | 21 | -4 | -2 | 0
CC(=O)c1c(C)n(-c2cccc(Cl)c2)c2ccc(O)cc12 | -4 | 9 | 66* | 11
Cn1c(-c2sc3cc(C(F)(F)F)cnc3c2-c2ccccn2)n[nH]c1=S | -1 | -6 | -2 | -2
O=C(OCCN1CCN(C2CN(Cc3cn(Cc4ccccc4F)nn3)S(=O)(=O)C2)CC1)c1cc2ccccc2o1 (configuration not stated) | nt | nt | 0 | -6
SMILES | NadD inh | Neddyl block | NPR1 activator | NPR2 activator
COc1ccc(OC)c(NCc2nnc(-c3ccccc3)o2)c1 | -7 | 11 | -4 | -3
O=c1[nH]c(C2CCN(S(=O)(=O)c3ccccc3)CC2)nc2c1nnn2Cc1c(F)cccc1Cl | 25 | -2 | -3 | 0
CC1C(=O)N(Cc2cn(CCC3OCCO3)nn2)CCS(=O)(=O)N1Cc1ccc(-c2ccc(Cl)cc2)cc1 (configuration not stated) | 1 | -12 | 49* | -9
O=C(NNc1nc(-c2ccccc2)c2cc(Br)ccc2n1)c1ccc(S(=O)(=O)N2CCOCC2)cc1 | 24 | -34 | -11 | -11
CN(C(=O)[C@H]1O[C@@H](n2cnc(C(N)=O)n2)[C@H](O)[C@@H]1O)c1ccccc1 | nt | nt | 1 | 4
CCOc1ccc(CCN2C(=O)C(=O)N([C@@H](Cc3ccccc3)CN3CCC[C@H]3CN3C(=O)C(=O)NC[C@@H]3Cc3ccccc3)C[C@@H]2Cc2ccccc2)cc1 | 27 | 8 | -2 | -8
CCOc1cc(N2CCOCC2)c(OCC)cc1NC(=O)COC(=O)c1cc(C)cc(C)c1 | -6 | 5 | 20 | 28
Cc1[nH]nc(-c2ccc(O)cc2O)c1-c1ccc(Cl)cc1 | 1 | 17 | 70* | -8
COCCn1c(=NC(=O)CCS(=O)(=O)c2ccccc2)sc2cc(C(=O)OC)ccc21 | 1 | i | 61* | 2
O=[N+]([O-])c1cc(Cl)ccc1-c1nc(-c2ccncc2)no1 | 1 | -35 | 46* | -2
CC(=O)N1CCCC(C(=O)c2ccc3c4c(cccc24)CC3)C1 (configuration not stated) | 1 | nt | 1 | 1
Cc1sc(-n2c(C)cc(/C=C3\SC(=S)NC3=O)c2C)c(C#N)c1C | 25* | -17 | -8 | 4
COc1ccc(NC(=O)CN2C(=O)NC3(CCCCC3C)C2=O)cc1OC (configuration not stated) | 1 | -19 | 2 | 2
CCCCCn1c(NC2CCCCC2)nc2c1c(=O)[nH]c(=O)n2C | 4 | 6 | 48* | 17
CC[C@@]1(O)C(=O)OCc2c1cc1n(c2=O)Cc2cc3c(CN(C)C)c(O)ccc3nc2-1 | -5 | 29 | 53* | 14
O=c1oc2ccccc2cc1-c1cn2ccccc2n1 | 1 | 32 | 3 | -5
COc1ccccc1CNc1ccc2c(c1)OC[C@H](CC(C)C)NS2(=O)=O | nt | nt | -5 | -1
CN(C)CCC(=O)c1ccc(F)cc1 | 0 | -5 | 72* | 0
CN1CCN(C(=O)c2ccc3nc(-c4ccccc4)c(-c4ccccc4)nc3c2)CC1 | -9 | 55* | -55 | -17
O=C(Nc1ccc(C(F)(F)F)cc1)OC1CCC12CCC(c1ccccc1)CC2 (configuration not stated) | nt | nt | 10 | -5
NC(=O)c1c(NC(=O)c2cccc(N3C(=O)CCC3=O)c2)sc2c1CCCCC2 | -4 | 52* | 0 | 1
CC(CCN1CCC(C(O)(c2ccccc2)c2ccccc2)CC1)Oc1ccccc1C#N (configuration not stated) | nt | nt | -28 | -20
COc1ccc(Nc2ncnc3c2c(C)c(C)n3CCCN(C)C)cc1 | -4 | 19 | -2 | -1
COc1cccc(Nc2nc3ccccc3nc2NS(=O)(=O)c2ccc(NC(C)=O)cc2)c1 | 10 | 51* | nt | nt
CCOC(=O)C1=C(C)NC(C)=C(C(=O)OCC)C1C(=O)OCC(=O)NC | -3 | 21 | -1 | 3
CN(C)c1ccc(/C=C(/NC(=O)c2ccccc2)C(=O)N/N=C/c2ccc([N+](=O)[O-])c(O)c2)cc1 | 41* | -55 | -8 | -10
